Among all 6,200 compounds or so, about 2,900 (47%) were called active. The set was probably picked from earlier hits. This is one part of the list. A number with no mark means an inactive call. Rule as the data show it: active = inhibition above about 50%; inactive = the rest.

This test in a line: Mycobacterium tuberculosis growth inhibition, primary screen (AID 1259343). To be noted: inhibition: at 10 µM, stronger effect = higher value; outcome: 10 uM.
For the compound `Cc1ccc(NCCOc2ccccc2F)cc1-n1cnnn1`, the inhibition (commonly the drop in the measured response relative to a control, in per cent) is 54.8% (active).

Regarding `COc1ccc(NC(=O)C2Cc3ccc(C)cc3S2)cc1` (stereo not drawn), the inhibition is 21.4%.

Take `COC(=O)c1ccc(CSc2ncnc3c2nnn3Cc2ccc(F)cc2)o1`: the inhibition is 3.1%.

`COc1ccc(N2COc3cc4c(cc3C2)OCO4)cc1`: the inhibition was 87.2% (active).

For the compound `CC(C)(C)c1ccc(-c2ccnc3nc(N4CCN(C(=O)c5ccc([N+](=O)[O-])o5)CC4)nn23)cc1`, the inhibition was 74.3% (active).

As for `O=C(NCC1CCCCN1)c1cc(OCC(F)(F)F)ccc1OCC(F)(F)F` (stereo not drawn), the inhibition is 84.3% (active).

For the compound `O=c1cnnc(SCc2ccc(C(F)(F)F)cc2)[nH]1`, the inhibition was 84.2% (active).

For `CCN(CCS(=O)(=O)c1cc(Cl)ccc1Cl)CC(=O)NC(C)C`, the inhibition was -1.76%.

`O=C(Cc1c(F)cccc1Cl)Nc1nc2c(s1)CCCC2`: the inhibition was 95.5% (active).

As for `CC1(C)CC2CC(C)(CN2C(=O)c2cc3c(s2)CCCC3)C1` (stereo not drawn), the inhibition is 47.7%.

Turning to `CC(c1ccco1)N(C)C(=O)NCCc1cc(F)ccc1F` (stereo not drawn), the inhibition was 21.2%.

With `CC(C)CNC(=O)c1c(O)nc2sccn2c1=O`, the inhibition is 55.9% (active).

For `S=c1[nH]nc(CSc2nc3ccccc3s2)o1`, the inhibition is -31.5%.

For the compound `CC(C)c1nc2c(c(=O)c3ccccc3n2C)c(=O)n1Cc1ccccc1`, the inhibition was -29.9%.

For the compound `COC(=O)c1sccc1NC(=O)C=Cc1cccs1`, the inhibition was 81.4% (active).

In the case of `COc1ccc(Br)cc1C=Cc1ccc2cccc(O)c2n1`, the inhibition was 17.6%.

Take `COc1c(N2CCNC(C)C2)c(F)cc2c(=O)c(C(=O)O)cn(C3CC3)c12` (stereo not drawn): the inhibition was 98% (active).

Turning to `c1ccc(-c2nc3c(c(N4CCN(Cc5cccc6cccnc56)CC4)n2)CCC3)cc1`, the inhibition was 31.1%.

`COC(=O)C(Cc1ccc(OCCn2c(=O)sc3cc(C(=O)c4ccccc4)ccc32)cc1)C(=O)OC`: the inhibition is 51.7% (active).

As for `Clc1ccc(C2CC(c3ccc(Cl)cc3)n3ncnc3N2)cc1` (stereo not drawn), the inhibition was -10.5%.

Take `O=C(O)COc1ccc2cc(Br)ccc2c1`: the inhibition is 78.5% (active).

Turning to `CCn1c(=S)[nH]c2sc3c(c2c1=O)CCC(C)C3` (stereo not drawn), the inhibition was 21.2%.

`O=C(NCC1CCCCO1)c1coc(COc2cccc(C(F)(F)F)c2)n1` (stereo not drawn): the inhibition was 0.47%.

Regarding `CC(=NN=c1sc2ccccc2n1C)c1ccco1`, the inhibition was 1.85%.

Turning to `Brc1ccc(-c2ccc(Br)cc2)cc1`, the inhibition was 38.3%.

For the compound `COC(=O)Nc1cccc(C(=O)N2CCC(C)C3CCCCC32)c1` (stereo not drawn), the inhibition was 27.1%.

For the compound `Cc1ccc(C)c(N=Nc2c(C)[nH]c3ccccc23)c1`, the inhibition is 81.8% (active).

In the case of `C[CH2][Hg][S]c1ccccc1C(=O)O`, the inhibition is 102% (active).

With `CC(=NNc1nc(C)cs1)c1ccc(Cl)cc1`, the inhibition was 0.03%.

For the compound `CC(C)(C#N)C(=O)Nc1cc(-c2ccccc2F)no1`, the inhibition was 88.7% (active).

Turning to `Clc1ccc(-c2cnnc(N3CCC(c4ccncc4)CC3)n2)cc1`, the inhibition is 21.9%.

On to `CN(Cc1ccc(C(N)=O)cc1)c1cccc(F)c1C#N`, for which the inhibition is 13.8%.

For the compound `CN(Cc1c(F)cccc1Cl)c1cncc(-n2cccn2)n1`, the inhibition was 83.7% (active).

As to `COc1ccc(CNC(=O)c2ccc(Br)cn2)cc1`, the inhibition was 14.4%.

Consider `C/C=C/C(=O)Nc1cc(C)nn1-c1nc(C)cc(=O)[nH]1`, for which the inhibition is 101% (active).

`O=C(/C=C(\O)c1ccccc1)c1ccccc1O`: the inhibition is 100% (active).

For `CC(C)c1ccc(OP(N)(=O)Oc2ccccc2F)cc1` (stereo not drawn), the inhibition is 12.2%.

On to `O=c1[nH]c(=S)[nH]nc1Cc1ccc(Cl)c(Cl)c1`, for which the inhibition was 96.8% (active).

For `Cc1occc1C(=O)N1CCCC(C(=O)c2ccc(Oc3ccccc3)cc2)C1` (stereo not drawn), the inhibition is 17%.

On to `O=C1OC2(CCCCC2)OC(=O)C1=CNc1ccc2ccccc2c1`, for which the inhibition was 48.9%.

As for `OC(c1cn2cc(-c3ccc(F)cc3)nc2s1)(C(F)(F)F)C(F)(F)F`, the inhibition was 15.3%.

With `CCOC(=O)CNc1c(-c2ccccc2Cl)nc2ccc(Br)cn12`, the inhibition is 88.4% (active).

On to `CC(C)CC(=O)NCC1CCN(c2ccc(Cl)cc2)C1` (stereo not drawn), for which the inhibition is 68.8% (active).

In the case of `O=C(Nc1nc(-c2ccc(Br)s2)cs1)c1ccc(Br)s1`, the inhibition was 81.8% (active).

For `CCc1cc(=O)[nH]c(-n2nc(C)cc2NC(=O)c2cccs2)n1`, the inhibition is -29.6%.

Turning to `CCCc1cnc(-c2cnc3ccccc3c2)nc1`, the inhibition is 15.5%.

In the case of `Clc1ccc(-n2ncc3c2CCN(Cc2cc4c(cc2Cl)OCO4)C3)cc1`, the inhibition was 23.9%.

As for `Cc1n[nH]c(C)c1CCCCCCOc1ccc(F)cc1`, the inhibition is 87.3% (active).

For `O=c1c(Cl)c(NCC2CCC2)cnn1-c1ccc(Cl)cc1`, the inhibition is 58% (active).

On to `O=C(CCc1nnc(CCc2c[nH]c3ccccc23)o1)N1CCC(c2ccccc2Cl)C1` (stereo not drawn), for which the inhibition is 33.4%.

For the compound `Nc1nc(-c2ccc(Cl)s2)cs1`, the inhibition was 86.7% (active).

As for `CC1(Cc2ccccc2F)C(=O)Nc2ccc(-c3cccnc3)cc21` (stereo not drawn), the inhibition was 55.3% (active).

On to `C=CCC1SC(=NN=Cc2cccs2)NC1=O` (stereo not drawn), for which the inhibition was 22.9%.

In the case of `CN1CCN(C(c2ccc(Cl)cc2)c2cc(Cl)c3cccnc3c2O)CC1` (stereo not drawn), the inhibition is 90.6% (active).

Take `COc1ccc(C2Oc3ccccc3C3CC(c4ccccc4)=NN32)cc1OC` (stereo not drawn): the inhibition is -33.1%.

With `COc1ccccc1-c1noc(CSc2nc3ccccc3o2)n1`, the inhibition is 89.1% (active).

In the case of `O=C(Nc1nc(-c2ccc(Br)cc2)cs1)c1cc(Cl)ccc1[N+](=O)[O-]`, the inhibition is 94.8% (active).

`CN(Cc1ccc2nonc2c1)Cc1nc(-c2ccc3c(c2)OCO3)no1`: the inhibition is 13.7%.

For `CS(=O)(=O)c1nc(-c2cccs2)cc(C(F)(F)F)n1`, the inhibition was 101% (active).

Regarding `Cc1ccc2c(CC(=O)NC(C)C3CC4CCC3C4)coc2c1` (stereo not drawn), the inhibition was 12.9%.

As for `Cn1ncc(NCc2ccc(-c3ccc4c(c3)CCO4)cc2)c(Cl)c1=O`, the inhibition was 68.8% (active).

Take `COc1ccc(OCc2cc(C(=O)N3CCCCCC3)no2)c(Cl)c1`: the inhibition was 42%.

Consider `COc1ccc(CCC(=O)Nc2cc(C)nn2-c2nc(C)cc(=O)[nH]2)cc1`, for which the inhibition was 101% (active).

Regarding `CN(C)c1ccc(C=NC2=NN(c3ccccc3)CC2)cc1`, the inhibition was 90.3% (active).

As for `CCc1ccc(NCC(=O)Nc2ccc(I)cc2C)cc1`, the inhibition is 53.6% (active).

For `CCCCC(CC)CNS(=O)(=O)c1cccc(F)c1` (stereo not drawn), the inhibition was 45.9%.

Consider `CCCc1nc2c(c(=O)c3ccccc3n2C)c(=O)n1CCc1ccccc1`, for which the inhibition was -32.5%.

With `FC(F)(F)c1cccc(N2CCC(N=Cc3ccccc3C(F)(F)F)=N2)c1`, the inhibition is 50.2% (active).

As to `c1ccc(CCCc2nc(-c3ccccn3)no2)cc1`, the inhibition is 30.6%.

`CC(NC(=O)CCl)c1cc2ccccc2o1` (stereo not drawn): the inhibition is 58.8% (active).

For `COc1ccc(-c2cc(CNC(=O)C3CC3)no2)cc1`, the inhibition is 30.7%.

`COC(C)c1ccc(-c2ccc(NC(=O)CN)c(F)c2)cc1` (stereo not drawn): the inhibition is 70.7% (active).

Consider `Cc1cc(=O)[nH]c(-n2nc(C)cc2NC(=O)c2cccc([N+](=O)[O-])c2C)n1`, for which the inhibition is 100% (active).

Take `Cc1cc(C)cc(Oc2cc(-n3nc(C)cc3C)ncn2)c1`: the inhibition was 65.7% (active).

As to `CS(=O)(=O)c1nnnn1-c1ccccc1Cl`, the inhibition was 95.7% (active).

As for `CCCc1ccc(C(O)c2ncc(-c3cccc(C)c3)[nH]2)cc1` (stereo not drawn), the inhibition is 19.5%.

In the case of `CC(C)c1ccc(-n2nnnc2SCC(N)=O)cc1`, the inhibition is 32.2%.

In the case of `Clc1ccc(C(c2ccc(Cl)cc2)N2CCNCC2)cc1`, the inhibition is 42.8%.

In the case of `CCc1ncc(CN2CCCC(C(=O)Nc3cccc(-c4ccc(F)cc4)c3)C2)cn1` (stereo not drawn), the inhibition is 77% (active).

As for `COc1ccc(NC(=O)N(Cc2ccco2)C(C)c2nc3ccccc3c(=O)n2-c2ccccc2)cc1` (stereo not drawn), the inhibition was -7.33%.

On to `FC(F)(F)c1cccc(-c2nnn(Cc3ncc(-c4ccccc4)o3)n2)c1`, for which the inhibition is 58.2% (active).

For the compound `COc1ccc(OCCCOc2ccc(Cl)cc2Cl)cc1`, the inhibition was 27.8%.

On to `O=C1C=C(O)c2ccccc2C1=O`, for which the inhibition is 53.8% (active).

As for `CCN=c1scc(-c2ccc(OC(F)F)cc2)n1N=Cc1ccc2c(c1)OCO2`, the inhibition was -4.29%.

`COc1ccc(-c2cn3c(C(=O)Nc4nccs4)csc3n2)cc1`: the inhibition is 10.8%.

On to `Cc1ccc(NC(=O)c2cc3c(C(F)(F)F)cc(=O)[nH]c3o2)c(Cl)c1`, for which the inhibition is 101% (active).

As for `O=[N+]([O-])c1ccc(Cl)c(S(=O)(=O)Oc2cccc3ccccc23)c1`, the inhibition was 20.7%.

With `N/C(=N/O)c1cncc(OCC(F)(F)F)n1`, the inhibition is 92% (active).

For `CCCS(=O)(=O)NCc1nc(NCCCc2ccccc2)c2ccccc2n1`, the inhibition was 33.8%.

As for `Clc1ccccc1-c1nc2c(NCCc3ccccc3)nccc2[nH]1`, the inhibition is 60.4% (active).

For the compound `CNc1nc2cnc(Nc3ccc(Oc4ccccc4)cc3)cc2n1CCOC`, the inhibition is 69.3% (active).

Take `Clc1ccc(NN=C2CCN(Cc3ccccc3)CC2)cc1`: the inhibition is 94.7% (active).

For `O=C(NN=Cc1ccco1)c1cc(Br)ccc1O`, the inhibition is 98.8% (active).

For `COc1ccc(-c2ccc(C(=O)N3CCC(C(N)=O)C3)c(F)c2)cc1` (stereo not drawn), the inhibition was 69.6% (active).

`O=C(Nc1ccc(Oc2ccccc2)nc1)C1CCN(C(=O)[C@@H]2C[C@@H]3C=C[C@H]2C3)CC1`: the inhibition is 56.1% (active).

For `Fc1ccc(NN=Cc2ccccn2)c(F)c1`, the inhibition was 103% (active).

In the case of `O=C(NCCCc1ccccc1)c1cc(=O)c(OCc2ccc(F)cc2)co1`, the inhibition was 99.9% (active).

Turning to `Cc1ccc(COc2ccc(/C=N\NC(=O)CN3CCCCC3)cc2)cc1`, the inhibition is 83.3% (active).

As to `COc1cccc(Oc2ccc(C(F)(F)F)cc2NC(C)=O)c1`, the inhibition is 82.6% (active).

With `N#Cc1ccc(-c2ccc(OCC(=O)c3ccc4c(c3)CC(=O)N4)cc2)cc1`, the inhibition was 39.1%.

Take `O=C(O)c1ccc2c(c1)C1C=CCC1C(c1ccc(Br)cc1)N2` (stereo not drawn): the inhibition is 66.8% (active).

As to `O=c1c2c(F)c(F)c(F)c(F)c2on2c3c(nc12)CCCC3`, the inhibition was 44.8%.

In the case of `O=S(=O)(Nc1cccc(Br)c1)c1ccc(Br)s1`, the inhibition is 97.3% (active).

The values are drawn from PubChem BioAssay AID1259343 (VanderVen Lab, College of Veterinary Medicine, Cornell …, 2017).
